Experimental data taken from PubChem BioAssay (NCATS).
Inconclusive results are not listed. A call without a number means that no potency is given here. Calls of active or inactive are those of the source. The call rests on the fitted dose curve.

How the values were obtained:
[1] = Cytotoxicity counterscreen for inhibitors of SARS-CoV-2 cell entry (AID 1645845); conditions: outcome: dose series up to 57.1 µM unless noted; further: nearly all actives have a fitted effect of over 50% in size
In short: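 After a 15 min room-temperature ATPLite 1step step, luminescence reflected ATP remaining in HEK293-ACE2 cells exposed to compound for 1 h plus 48 h at 37 C, with percent activity set by cell and no-cell controls.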

[2] = Primary qHTS to identify inhibitors of SARS-CoV-2 cell entry (AID 1645846); conditions: SARS-CoV-2 pseudovirus cell entry assay, luminescence; activity change, negative = inhibition: at 57.1 µM (top of the series) unless noted; further: nearly all actives have a fitted effect of over 45% in size
In short: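 Luminescence readout (Bright-Glo luciferase) 48 h after pseudoparticle addition. HEK293-ACE2 cells, 1500/well; compound pre-incubation 1 h; Normalized to spike PP and bald PP.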
Potency means the concentration at half of the fitted maximal effect.

Structure (SMILES)	Potency [1]	activity change, negative = inhibition [2] [%]	Potency [2]
CCOC(=O)c1ccnc(CNCC(=O)N(CC)CCN(C)C)c1	inactive	-19.4	
CCOCc1nc2c(N)nc3ccccc3c2n1CC(C)(C)O	inactive	-25	
COC(=O)/C=C/C(=O)N(O)CCCCNCc1ccc(COC(=O)Nc2cccc3ccccc23)cc1	inactive	-27.1	
CC(C)C(N)C(=O)OCC(CO)OCn1cnc2c(=O)[nH]c(N)nc21 (stereo unspecified)	inactive	-6.77	
COc1ccc2c(c1)CC[C@@H]1[C@@H]2CC[C@]2(C)[C@@H](NCCCCCCN3C(=O)C=CC3=O)CC[C@@H]12	inactive		inactive
CC(C)[C@@H](CS(=O)(=O)C(C)C)N1C(=O)[C@@](C)(CC(=O)O)C[C@H](c2cccc(Cl)c2)[C@H]1c1ccc(Cl)cc1	inactive	-11.9	
C[C@@H]1CC(=O)Nc2cccc(-c3cnn(C(C)(C)C)c3)c2N1	inactive	-17.2	
O=C(c1ccc(/C=C/c2n[nH]c3ccccc23)cc1)N1CCNCC1	inactive		inactive
O=c1cc(N2CCOCC2)oc2c(-c3ccc4c(c3)OCCO4)csc12	inactive	-5.73	
N#Cc1ccnc(Nc2cc(C3CCN(C4COC4)CC3)cc(N3CCC(F)(F)C3)n2)c1	8.91 µM (active)		3.16 µM (active)
COC1=C2C[C@H](C)C[C@H](OC)[C@H](O)[C@@H](C)/C=C(/C)[C@H](OC(N)=O)[C@@H](OC)/C=C\C=C(\C)C(=O)NC(=CC1=O)C2=O	inactive		inactive
Cc1[nH]nc2ncc(C(=O)N3CCC[C@H]3c3ccc(Cl)cc3)cc12	inactive	-17.3	
Nc1nc2cc(-c3ccc4ncc(C(=O)N5CCOCC5)n4c3)ccc2o1	inactive		inactive
CC(C)n1cc(-c2ccc3c(c2)N(C)CC3)c2c(NS(=O)(=O)c3ccn(C)n3)ccnc21	inactive	-1.94	
O=c1ccn([C@@H]2O[C@H](CO)[C@@H](O)[C@H]2O)c(=O)[nH]1	inactive	-16.1	
CN(CCOc1ccc(-c2ccc3c(c2)OCO3)cc1C(C)(C)C)CC(=O)O	inactive	-18.5	
Cc1[nH]nc(C(F)(F)F)c1Cc1sc2c(c1C(=O)N1C[C@](C)(O)CO1)c(=O)n(C)c(=O)n2C(C)C	inactive	-25.9	
OC[C@H]1O[C@@H](S[C@@H]2O[C@H](CO)[C@H](O)[C@H](n3cc(-c4cccc(F)c4)nn3)[C@H]2O)[C@H](O)[C@@H](n2cc(-c3cccc(F)c3)nn2)[C@H]1O	inactive	2.64	
Cc1cc(I)ccc1Nc1c(C(=O)NOCC2CC2)cc(F)c(F)c1F	17.8 µM (active)		12.6 µM (active)
Cc1c(F)cccc1NC(=O)Nc1ccc(Cl)c(S(=O)(=O)[C@H]2CCCNC2)c1O	inactive		inactive
O=C(O)CC1CCC(c2ccc(-c3ccc(Nc4ccc(C(F)(F)F)nc4)cn3)cc2)CC1 (stereo unspecified)	inactive	-24.6	
COc1ncc(Nc2ncc([C@H](C)N3CCN(S(C)(=O)=O)CC3)cc2-c2nc(C)nc(N)n2)cc1F	inactive	-47.8	
Nc1cc(COc2c(Cl)cc(C[C@H](N)C(=O)O)cc2Cl)c2oc(-c3ccccc3)nc2c1	inactive	-18.9	
Cc1ccc(-c2nc(N)nc3c2nnn3Cc2cccc(CO[C@H]3CCOC3)n2)o1	inactive	-15.2	
c1cn2cc(-c3ccc4cn[nH]c4c3)nc(Nc3ccc(N4CCOCC4)cc3)c2n1	2.82 µM (active)	-27	
CC(C)(C)Sc1c(CC(C)(C)C(=O)O)n(Cc2ccc(Cl)cc2)c2ccc(OCc3ccc4ccccc4n3)cc12	inactive		inactive
Cn1c(-c2ccccc2C(F)(F)F)nnc1C12CCC(c3noc(C4CC(F)(F)C4)n3)(CC1)CC2	inactive	-12.8	
COc1ccc(Cl)cc1-c1cc(=O)[nH]c(=S)n1CC(N)=O	inactive	4.69	
